RPL19A-GFP yeast – alters RPL19A-GFP fluorescence in TOR pathway yeast screen. AID 2025. hit rate 0.3% among 330,000. S. cerevisiae RPL19A-GFP strain, flow cytometry, 3 h; active compounds read low. percent response vs DMSO, % at 10 µM;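 active = percent response vs DMSO below 50%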;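 also: median channel GFP fluorescence of the barcoded RPL19A-GFP strain; ratio of sample median GFP to plate DMSO average so 100% = DMSO; lower means less RPL19A-GFP as with rapamycin TOR inhibition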
CIT2-GFP yeast – modulators of TOR pathway CIT2-GFP in S. cerevisiae; S. cerevisiae CIT2-GFP strain, flow cytometry, 3 h; 100 means same as DMSO wells; GFP response vs DMSO, % at 10 µM; hit rate 0.065% among 320,000;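 active = GFP response relative to DMSO above a set limit, near the screen mean plus 3 SD, cut at about 150% in these data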;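 also: ratio of well median GFP fluorescence to mean of DMSO wells on the plate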
AGP1 TOR yeast – modulators of TOR pathway AGP1-GFP in S. cerevisiae | S. cerevisiae AGP1-GFP multiplex flow cytometry, 3 h; GFP as percent of DMSO wells | GFP response vs DMSO, % at 10 µM | hit rate 0.02% among 320,000 | AID 2066;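 active = GFP response relative to DMSO above a set limit, near screen average plus 3 SD, cut at about 150% in these data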;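 also: median GFP channel fluorescence of the gated AGP1 strain per well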
MEP2-GFP yeast – alters MEP2-GFP fluorescence in TOR pathway yeast screen | S. cerevisiae MEP2-GFP strain, flow cytometry GFP, 3 h; 100% = DMSO control level | GFP response vs DMSO, % at 10 µM | hit rate 0.51% among 330,000 | AID 2016;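 active = GFP response versus DMSO above a set limit, roughly screen mean plus 3 SD, cut at about 180% in these data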;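 also: median GFP fluorescence of the barcode-gated MEP2-GFP cells per well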
LAP4 TOR yeast – alters LAP4-GFP fluorescence in TOR pathway yeast screen. S. cerevisiae LAP4-GFP multiplex, flow cytometry GFP, 3 h; median GFP as percent of DMSO wells. AID 2023. hit rate 0.34% among 320,000. GFP response vs DMSO, % at 10 µM;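 active = GFP response vs DMSO above a set limit, about the screen mean plus 3 SD, cut at about 150% in these data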
LAP4 cherry2 – yeast LAP4-GFP modulation, second cherry pick | shares compounds with LAP4 TOR yeast | S. cerevisiae LAP4-GFP strain, flow cytometry GFP, 3 h | GFP response vs DMSO, % at 10 µM | hit rate 20% among 590 | AID 2621;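 active = GFP signal as percent of the solvent control above about 150%, meaning raised reporter expression, limit read from the data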;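 also: ratio of well median GFP fluorescence to plate DMSO mean so 100% = DMSO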
MEP2-GFP pick2 – reconfirmed MEP2-GFP TOR pathway modulator in yeast | shares compounds with LAP4 TOR yeast | S. cerevisiae MEP2-GFP strain, flow cytometry GFP, 3 h | GFP response vs DMSO, % at 10 µM | hit rate 10% among 590;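 active = GFP signal above 150% of the solvent control wells, that is a rise of more than half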;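 also: median channel GFP fluorescence of all gated yeast cells per well; ratio of median GFP to plate DMSO average so 100% = DMSO level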
RPL19A-GFP pick2 – reconfirmed modulator of RPL19A-GFP TOR reporter in yeast. shares compounds with LAP4 TOR yeast. S. cerevisiae RPL19A-GFP strain, flow cytometry GFP, 3 h; active compounds read low; 100% means same as DMSO wells. GFP response vs DMSO, % at 10 µM. hit rate 3% among 590;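 active = under 65% GFP response relative to DMSO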;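 also: median GFP channel fluorescence per well over the all cells gate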
CIT2 GFP CP2 – reconfirmed modulator of CIT2-GFP TOR reporter in yeast; shares compounds with LAP4 TOR yeast; S. cerevisiae CIT2-GFP strain, flow cytometry GFP, 3 h; DMSO control wells read 100%; GFP response vs DMSO, % at 10 µM; hit rate 8% among 590; AID 2624;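 active = GFP response vs DMSO above about 150%, limit read from the data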;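 also: median green fluorescence per well over all gated yeast cells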
AGP1 GFP CP2 – yeast AGP1-GFP TOR reporter modulation, second cherry pick | shares compounds with LAP4 TOR yeast | S. cerevisiae AGP1-GFP strain, flow cytometry GFP, 3 h | percent response vs DMSO, % at 10 µM | 590 tested, under 10 active;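 active = over 150 percent of DMSO response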;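 also: median GFP channel fluorescence over all cells without mother daughter split; sample median GFP divided by mean DMSO control so 100% equals DMSO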
Yeast autofluor – counter-screen for compound autofluorescence in yeast s288c cells | shares compounds with LAP4 TOR yeast | S. cerevisiae s288c, 520 nm autofluorescence, flow cytometry, 3 h; active compounds read high; zero means same as solvent-only cells | fluorescence change (kMESF span) at 33 µM | 610 tested, under 10 active | AID 2757;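 active = fluorescence span over the dose series, or activity score, above about 33, limit read from the data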
TORC1 bypass – stops wildtype yeast growth while TORC1 bypass cells still grow. 120 tested, under 10 active. AID 504456. S. cerevisiae BY4741 spot growth rating, 48-72 h; active compounds read low. growth rating (0-3) at 30 µM. shares compounds with LAP4 TOR yeast;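 active = growth rating at most 1 for wild type yeast while the TORC1 bypass strain still grows fully, rated 3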
An asterisk follows results filed as active; . = not tested or not shown; + = active, no number; [ ] = another dose, or the depositor's remark. A selection: hits, their analogues and other compounds. The true share with any hit is near 0.93%.

SMILES	RPL19A-GFP yeast	CIT2-GFP yeast	AGP1 TOR yeast	MEP2-GFP yeast	LAP4 TOR yeast	LAP4 cherry2	MEP2-GFP pick2	RPL19A-GFP pick2	CIT2 GFP CP2	AGP1 GFP CP2	others
COCCn1c(SCC(=O)Nc2ccccc2F)nnc1-c1ccoc1C	106	100	101	102	94	.	.	.	.	.
O=C(/C=C/c1ccccc1)NC(=S)NNC(=O)Cc1cccs1	95	77	94	107	107	104	101	96	103	100	Yeast autofluor=0.2
Cc1cccc(NCC(=O)N/N=C/c2ccc(Br)cc2)c1	89	84	97	88	106	.	.	.	.	.
CCOC(=O)CC(=O)Nc1ccc(C)cc1	100	103	96	103	93	99	102	99	100	100
Cc1ccc2nc(/C(C#N)=C/c3ccc(O)c(O)c3)[nH]c2c1	115	150*	109	189*	148	.	.	.	.	.	Yeast autofluor=0.41
COc1ccc(C(=O)NCC(C)C)c(OC)c1	95	98	109	110	93	.	.	.	.	.
CCn1c(C)cc(C(=O)CN2C(=O)c3ccccc3S2(=O)=O)c1C	94	88	97	97	92	.	.	.	.	.
Cc1ccc(C(=O)N/C(=C\c2cn(C)c3ccccc23)C(=O)NCCCn2ccnc2)cc1	100	102	92	107	100	.	.	.	.	.
Oc1ccc2ccccc2c1/C=N/c1nc2c(s1)CCCC2	96	95	96	95	94	.	.	.	.	.
N#C/C(=C\c1cc(Br)ccc1F)C(=O)NC1CC1	98	74	98	94	156*	156*	111	95	122	102	Yeast autofluor=0.51
CC1CC(C)CN(CCCNC(=O)Cn2cccc2C(=O)c2ccccc2)C1 (stereo unspecified)	104	101	101	105	104	.	.	.	.	.
CCOC(=O)c1c(N)nc(NC)nc1Nc1cccc(F)c1	.	.	.	.	.	.	.	.	.	.	TORC1 bypass=3
COc1cc(/C=C2\C(=O)ON=C2c2ccccc2)cc(Br)c1O	92	119	89	96	157*	.	.	.	.	.	Yeast autofluor=1.3
COc1cccc(NC(=O)CN(C)C(=O)c2ccc3c(c2)S(=O)(=O)N=C2CCCCCN23)c1	92	94	103	77	96	.	.	.	.	.
CCc1noc(C)c1C(=O)Nc1nc2c(F)cc(F)cc2s1	86	66	84	95	163*	122	111	93	87	90
CCOc1ccc(NC(=O)c2cccc(-n3cccc3)c2)cc1S(=O)(=O)N1CCOCC1	98	98	96	99	98	.	.	.	.	.
O=C(O)c1cccc(-n2sc3ccccc3c2=O)c1	94	100	100	93	102	.	.	.	.	.
CCCC(C(=O)NNC(=O)c1cc(C)oc1C)c1ccccc1 (stereo unspecified)	105	113	101	103	88	.	.	.	.	.
COc1ccc(OC)c(N(C)S(=O)(=O)c2cc3c(cc2C)NC(=O)CO3)c1	99	108	107	90	114	.	.	.	.	.
Cc1cccc(N=Nc2ccc(O)c3ncccc23)c1	99	99	102	96	165*[may fluoresce green]	200*	129	104	131	108	Yeast autofluor=1.6
CC1=CC(=O)c2ccccc2C1=O	100	88	87	94	99	.	.	.	.	.
CC1=CCC2C(=O)N(c3ccc4ccccc4n3)C(=O)C2C1 (stereo unspecified)	103	67	40	115	101	.	.	.	.	.
Cc1ccc(O)c(C(=O)CC(=O)c2ccccc2Cl)c1	51	69	51	111	74	104	102	99	109	97
Cc1ccc2[nH]c(C)c(/C=C/c3cc[n+](C)cc3)c2c1	124	224*	110	344*	209*	.	.	.	.	.	Yeast autofluor=17
CC(=O)N(C1=C(Cl)C(=O)c2ccccc2C1=O)C1CCCCC1	8.2*	68	8	69	45	.	.	.	.	.	Yeast autofluor=7.1
SMILES	RPL19A-GFP yeast	CIT2-GFP yeast	AGP1 TOR yeast	MEP2-GFP yeast	LAP4 TOR yeast	LAP4 cherry2	MEP2-GFP pick2	RPL19A-GFP pick2	CIT2 GFP CP2	AGP1 GFP CP2	others
O=C(OC1CSc2nc3ccccc3n2C1)c1ccco1 (stereo unspecified)	18*	90	25	283*	94	101	105	101	104	104
O=C(CCS(=O)(=O)c1ccc2c(c1)NC(=O)CS2)NCCc1ccccc1	88	99	105	81	159*	99	103	97	97	99
C/C(=N\Nc1ncnc2sc(C)c(C)c12)c1ccccn1	183	+	203*	+	869*	.	.	.	.	.	Yeast autofluor=94*
Cc1ccc(N2C(=O)CC(Sc3ncn[nH]3)C2=O)cc1C (stereo unspecified)	98	91	95	90	151*	.	.	.	.	.	Yeast autofluor=-0.1
CN(Cc1cccc(F)c1)C(=O)c1ccc(S(=O)(=O)N2CCOCC2)cc1	101	102	105	105	107	.	.	.	.	.
COc1ccc(C(=O)NN=C2CCCC2)cc1	100	100	101	107	106	.	.	.	.	.
Cc1cc(C)cc(OCC(=O)OCC(=O)NC2CC2)c1	84	80	112	100	183*	97	102	101	98	102
COc1ccccc1NC(=O)CC(=O)Nc1ccccc1OC	103	100	97	101	89	.	.	.	.	.
C/C(N)=C(/C#N)C(=O)COC(=O)C1CCN(S(=O)(=O)c2cccs2)CC1	99	106	100	101	94	.	.	.	.	.
COc1ccccc1C(=O)Nc1ccccc1N1CCN(C(=O)c2ccc(Cl)cc2)CC1	99	92	104	104	108	.	.	.	.	.
CCCCN(CCCNC(=O)c1ccc(CS(=O)(=O)c2ccc(OC)cc2)o1)Cc1ccccc1	58	95	16	142	91	102	98	101	102	101
O=C(C[n+]1cc[nH]c1)c1ccc(Cl)cc1	105	106	106	107	96	.	.	.	.	.
